Hit rate of the full screen: of about 350,000 compounds, about 5,500 (1.6%) were called active. The sample holds actives, similar compounds and a random draw of the others, so the mix is not that of the screen.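 Rule for the calls: active = significant combined selectivity score with lowered wild-type GFP, culture density cut under 30%, mutant RFP and density less affected; inactive = any of these conditions unmet.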

This test in a line: reduced GFP signal of wild-type E. coli, primary screen, bacterial rRNA inhibitor project, GFP/RFP fluorescence, OD600, single point (AID 720706). The conditions noted are these: E. coli WT GFP vs humanized-ribosome RFP mutants, 24 h; GFP signal change (wild-type ribosome): stronger effect = lower value, DMSO median 0, no signal -100; OD600 change: measured here: OD600 growth, DMSO median 0, no signal -100; RFP signal change: measured here: RFP humanized mutant strains, DMSO median 0, no signal -100, concentration not given here.
With `C[C@H]1CCCCO[C@H](CN(C)CC2CCCCC2)[C@@H](C)CN([C@@H](C)CO)C(=O)c2cc(NS(=O)(=O)c3ccc(Cl)cc3)ccc2O1`, the GFP signal change (wild-type ribosome) is -56.3% (inactive), the OD600 change was -77.3% and the RFP signal change is -17.5%.

Consider `C[C@H](NC(=O)[C@H]1N[C@H]2c3ccc(-c4ccc(C(=O)N(C)C)cc4)c(=O)n3C[C@H]2[C@@H]1CO)c1ccccc1`, for which the GFP signal change (wild-type ribosome) was 1.87% (inactive), the OD600 change is 7.26% and the RFP signal change is -1.73%.

As to `COc1ccc(NC(=O)Nc2ccc3c(c2)C(=O)N([C@H](C)CO)C[C@@H](C)[C@H](CN(C)C(=O)Cc2ccccc2)OCCCC[C@H](C)O3)cc1`, the GFP signal change (wild-type ribosome) was -0.637% (inactive), the OD600 change is -0.596% and the RFP signal change is 2.91%.

Take `CC[C@H](NC(=O)[C@H](Cc1ccccc1)NC(=O)[C@H]1O[C@@H](n2cnc3c(=O)[nH]c(N)nc32)[C@H](O)[C@@H]1O)c1ccccc1`: the GFP signal change (wild-type ribosome) was 13.7% (inactive), the OD600 change is 14.1% and the RFP signal change is 2.61%.

Turning to `COc1cccc(-c2noc(C3CCCN(C(=O)c4ccc(F)cc4)C3)n2)c1` (centres undefined), the GFP signal change (wild-type ribosome) was -16% (inactive), the OD600 change is -14.3% and the RFP signal change was 1.71%.

As to `C[C@@H]1CN([C@H](C)CO)S(=O)(=O)c2ccc(C3=CCCC3)cc2O[C@H]1CN(C)Cc1ccccc1F`, the GFP signal change (wild-type ribosome) was -1.53% (inactive), the OD600 change worked out at 5.49% and the RFP signal change was -3.33%.

On to `O=C(C[C@H]1C[C@@H]2c3cc(NS(=O)(=O)c4ccc(F)cc4)ccc3O[C@@H]2[C@H](CO)O1)NCc1cccc(F)c1`, for which the GFP signal change (wild-type ribosome) is 0.64% (inactive), the OD600 change stood at -2.85% and the RFP signal change came out at 2.59%.

As for `COc1ccc(S(=O)(=O)Nc2ccc3c(c2)CC(=O)N([C@@H](C)CO)C[C@H](C)[C@@H](CN(C)Cc2ccc(C(=O)O)cc2)O3)cc1`, the GFP signal change (wild-type ribosome) was -0.025% (inactive), the OD600 change turned out to be -7.85% and the RFP signal change worked out at -0.315%.

Turning to `O=C(N/N=C/c1cccc(O)c1)c1cc2c(ccc3ccccc32)o1`, the GFP signal change (wild-type ribosome) is -16.9% (inactive), the OD600 change was -25.4% and the RFP signal change amounted to 6.33%.

Regarding `N#C[C@@H]1[C@H](c2ccccc2)[C@H](CO)N1C(=O)CN1CCOCC1`, the GFP signal change (wild-type ribosome) was 13.7% (inactive), the OD600 change was found to be 21.2% and the RFP signal change came to 0.395%.

Take `CC(C)(C)c1ccc(Oc2ccc(N)cc2)cc1`: the GFP signal change (wild-type ribosome) is -34% (active), the OD600 change is -27.1% and the RFP signal change was -4.06%.

`CCCN(C)C[C@@H]1OCCCC[C@H](C)Oc2ccc(NS(=O)(=O)c3ccc(C)cc3)cc2C(=O)N([C@H](C)CO)C[C@@H]1C`: the GFP signal change (wild-type ribosome) was -0.00475% (inactive), the OD600 change is -4.83% and the RFP signal change is 1.63%.

For the compound `CNC(=O)C(NC(=O)c1ccccc1)=C(C)C`, the GFP signal change (wild-type ribosome) is 10.9% (inactive), the OD600 change is 9.13% and the RFP signal change is -0.414%.

As for `CN1c2ccc(-c3ccccc3F)cc2[C@@H]2[C@@H](CCN2C(=O)CN2CCOCC2)[C@H]1CO`, the GFP signal change (wild-type ribosome) was -2.46% (inactive), the OD600 change is -0.94% and the RFP signal change is -0.302%.

With `C[C@H](O)C#Cc1ccc2c(c1)O[C@H](CN(C)Cc1cccnc1)[C@@H](C)CN([C@H](C)CO)S2(=O)=O`, the GFP signal change (wild-type ribosome) is -1.81% (inactive), the OD600 change was 5.84% and the RFP signal change is -2.32%.

With `CO[C@@H](CN(C)C(=O)c1cnccn1)[C@H](C)CN([C@H](C)CO)S(=O)(=O)c1ccc(C)cc1`, the GFP signal change (wild-type ribosome) is 1.87% (inactive), the OD600 change is 2.69% and the RFP signal change is -1.48%.

Take `O=C(Nc1ccc(F)cc1)N1CC(=O)N2[C@H](CO)[C@H](c3ccc(C#Cc4ccccc4)cc3)[C@H]2C1`: the GFP signal change (wild-type ribosome) is -32.4% (inactive), the OD600 change is -57.1% and the RFP signal change is 29%.

`O=C(NCCCN1CCN(c2ccc(F)cc2)CC1)Nc1ccc([N+](=O)[O-])cc1`: the GFP signal change (wild-type ribosome) was -23.1% (active), the OD600 change was -16.1% and the RFP signal change was 9.67%.

For the compound `O=C(Nc1cccc([N+](=O)[O-])c1)N1CCc2ccccc2C1`, the GFP signal change (wild-type ribosome) is -21.9% (active), the OD600 change came to -13.6% and the RFP signal change was -7.36%.

For the compound `Oc1c(Br)cc(/C=N/NC(=S)NCC2CCCO2)cc1Br` (centres undefined), the GFP signal change (wild-type ribosome) was -32.6% (active), the OD600 change is -2.28% and the RFP signal change amounted to 0.247%.

Take `CC(C)NC(=O)N[C@@H]1CC[C@H](CC(=O)NC2Cc3ccccc3C2)O[C@H]1CO`: the GFP signal change (wild-type ribosome) is 1.59% (inactive), the OD600 change was 0.47% and the RFP signal change was found to be -1.63%.

With `COc1ccccc1NC(=O)N[C@H]1CC[C@H](CCNS(=O)(=O)c2ccc(Cl)cc2)O[C@H]1CO`, the GFP signal change (wild-type ribosome) was -12.2% (inactive), the OD600 change was -10.8% and the RFP signal change amounted to 7.75%.

Regarding `Nc1ccccc1Sc1cc(Cl)nnc1Cl`, the GFP signal change (wild-type ribosome) was 2.47% (inactive), the OD600 change amounted to 3.13% and the RFP signal change was -2.25%.

As to `CC(C)NC(=O)N1CCCCN2[C@@H](CO)[C@@H](c3ccc(C#C[C@@H](C)O)cc3)[C@@H]2C1`, the GFP signal change (wild-type ribosome) was 5.76% (inactive), the OD600 change was 13.1% and the RFP signal change is -1.96%.

As for `COCCNC(=O)C[C@H]1C[C@H]2c3cc(NS(C)(=O)=O)ccc3O[C@H]2[C@H](CO)O1`, the GFP signal change (wild-type ribosome) is 3.03% (inactive), the OD600 change was -0.685% and the RFP signal change was -2.39%.

As to `Cn1c(SCC(=O)c2cccs2)nnc1-c1ccco1`, the GFP signal change (wild-type ribosome) is 1.2% (inactive), the OD600 change worked out at 2.27% and the RFP signal change was 0.555%.

`Cc1nn(C(C)(C)C)c(OC(=O)CC(C)C)c1S(=O)(=O)c1ccccc1`: the GFP signal change (wild-type ribosome) is -21.5% (active), the OD600 change was -14.2% and the RFP signal change worked out at -1.55%.

For `Brc1ccccc1CN1CCC(Cc2ccccc2)CC1`, the GFP signal change (wild-type ribosome) was -24.7% (active), the OD600 change is -12% and the RFP signal change came out at -3.42%.

Consider `CN(C)CCn1c(=S)[nH]c2ccc(Cl)cc2c1=O`, for which the GFP signal change (wild-type ribosome) is 5.19% (inactive), the OD600 change stood at 0.375% and the RFP signal change is 2.03%.

Regarding `CN1CCN(C(=O)c2ccc(-c3ccc(Br)cc3)o2)CC1`, the GFP signal change (wild-type ribosome) was -5.31% (inactive), the OD600 change was -1.78% and the RFP signal change was 2.79%.

As to `COc1ccccc1NC(=O)N1CC(=O)N2[C@@H](CO)[C@H](c3ccc(C#CC4CC4)cc3)[C@@H]2C1`, the GFP signal change (wild-type ribosome) is -2.35% (inactive), the OD600 change turned out to be -11.8% and the RFP signal change was 0.376%.

Turning to `Cc1ccc(N2C(=O)SC(N(CC(=O)O)c3ccc(C)cc3)C2=O)cc1` (centres undefined), the GFP signal change (wild-type ribosome) was -19.1% (active), the OD600 change is -12.3% and the RFP signal change is 8.05%.

For the compound `CCNC(=O)[C@@H]1[C@@H](CO)[C@@H]2Cn3c(ccc(C4=CCCCC4)c3=O)[C@@H]2N1Cc1ccccc1F`, the GFP signal change (wild-type ribosome) was 1.16% (inactive), the OD600 change turned out to be -2.39% and the RFP signal change was 5.54%.

Regarding `CCCOc1ccc(F)cc1-c1cc(C(=O)Nc2ccc(F)c(Cl)c2)[nH]n1`, the GFP signal change (wild-type ribosome) was -11.9% (inactive), the OD600 change is -20.4% and the RFP signal change is 8.72%.

Consider `CCOC(=O)C(=Cc1ccccc1)C(=O)c1ccccc1`, for which the GFP signal change (wild-type ribosome) was -45.9% (active), the OD600 change is -44.3% and the RFP signal change is -8.34%.

For `CS(=O)(=O)N1CCCCN2[C@H](CO)[C@H](c3ccc(-c4cccc(C#N)c4)cc3)[C@H]2C1`, the GFP signal change (wild-type ribosome) is -2.77% (inactive), the OD600 change came to 2.86% and the RFP signal change worked out at 1.13%.

For the compound `COc1ccc(C2=CN(Cc3ccccc3)C(c3ccc(OC)cc3)CC2=O)cc1` (centres undefined), the GFP signal change (wild-type ribosome) was -23.8% (inactive), the OD600 change is -12.9% and the RFP signal change was found to be 3.14%.

On to `COc1ccc2c3c([nH]c2c1)[C@@H](CO)N(Cc1ccccc1OC)CC31CCN(C)CC1`, for which the GFP signal change (wild-type ribosome) was -0.945% (inactive), the OD600 change is 0.435% and the RFP signal change was 0.881%.

In the case of `CCC(=O)N1CC2(CN(C(=O)Nc3ccccc3F)C2)c2c([nH]c3cc(OC)ccc23)[C@H]1CO`, the GFP signal change (wild-type ribosome) was -3.51% (inactive), the OD600 change is -1.81% and the RFP signal change was 1.22%.

`CSc1nnc(NC(=O)c2nc(S(=O)(=O)Cc3ccc(C)cc3)ncc2Cl)s1`: the GFP signal change (wild-type ribosome) was 2.78% (inactive), the OD600 change was -0.98% and the RFP signal change is 0.486%.

As for `CCCNC(=O)N(C)C[C@H]1Oc2ncc(-c3ccc(C(=O)N(C)C)cc3)cc2C(=O)N([C@@H](C)CO)C[C@@H]1C`, the GFP signal change (wild-type ribosome) was 6.11% (inactive), the OD600 change is 12.2% and the RFP signal change worked out at -1.77%.

Take `COc1ccc2c3c(n(C)c2c1)[C@@H](CO)N(Cc1ccccc1OC)CC31CN(CC2CCOCC2)C1`: the GFP signal change (wild-type ribosome) is 2.13% (inactive), the OD600 change was 1.76% and the RFP signal change was -0.161%.

For `CCCNC(=O)N1CC2(CN(C(=O)C3CCCCC3)C2)c2c([nH]c3cc(OC)ccc23)[C@@H]1CO`, the GFP signal change (wild-type ribosome) is -0.587% (inactive), the OD600 change was -2.63% and the RFP signal change came out at -0.961%.

Turning to `CC(C)c1ccc(NC(=S)NC2CC3C=CC2C3)cc1` (centres undefined), the GFP signal change (wild-type ribosome) was -37.3% (inactive), the OD600 change amounted to -66.8% and the RFP signal change was 0.867%.

As for `COc1ccc(C(=O)C2CCCN(Cc3ccc4nonc4c3)C2)c(C)c1` (centres undefined), the GFP signal change (wild-type ribosome) is -32.5% (active), the OD600 change is -18.1% and the RFP signal change was determined as -4.26%.

With `CC(=O)N(C)C[C@@H]1Oc2ccc(N)cc2CC(=O)N(C)C[C@H]1C`, the GFP signal change (wild-type ribosome) is 1.8% (inactive), the OD600 change worked out at 0.888% and the RFP signal change was -1%.

Consider `CNC[C@@H]1Oc2ccc(N(C)C)cc2CC(=O)N(C)C[C@@H]1C`, for which the GFP signal change (wild-type ribosome) was -0.679% (inactive), the OD600 change is 1.44% and the RFP signal change was -1.38%.

Regarding `COc1cccc(OC)c1C(=O)N1CCN(Cc2ccccc2F)CC1`, the GFP signal change (wild-type ribosome) was 11.6% (inactive), the OD600 change was found to be 16.8% and the RFP signal change is 0.962%.

Turning to `Cc1nnc(SCc2ccc(C(=O)c3ccc(Cl)cc3)o2)n1-c1ccccc1`, the GFP signal change (wild-type ribosome) was -32.1% (active), the OD600 change was -22.7% and the RFP signal change was determined as 3.57%.

Turning to `S=C(Nc1ccc(Br)cc1Cl)N1CCC2(CC1)OCCO2`, the GFP signal change (wild-type ribosome) was -18.4% (inactive), the OD600 change was -20.4% and the RFP signal change was found to be -6.29%.

In the case of `C[C@@H]1CN([C@@H](C)CO)C(=O)Cc2cc(NS(=O)(=O)c3ccc(Cl)cc3)ccc2O[C@H]1CN(C)C(=O)Nc1cccc2ccccc12`, the GFP signal change (wild-type ribosome) is -0.7% (inactive), the OD600 change was -5.33% and the RFP signal change amounted to 1.87%.

Regarding `COc1ccc(S(=O)(=O)N(C)C[C@@H]2OCCCC[C@@H](C)Oc3ccc(NS(C)(=O)=O)cc3C(=O)N([C@H](C)CO)C[C@@H]2C)cc1`, the GFP signal change (wild-type ribosome) was 2.26% (inactive), the OD600 change was 6.89% and the RFP signal change was -2.21%.

Consider `COc1ccc(NCCc2ccccn2)cc1`, for which the GFP signal change (wild-type ribosome) was 12.7% (inactive), the OD600 change was 10.1% and the RFP signal change was 9.18%.

These data come from PubChem BioAssay AID720706 (Broad Institute, 2013).
